{"source": "PubChem BioAssay (NCATS)", "key": {"[1]": {"biological_target": "Cellular tumor antigen p53 (Homo sapiens) (UniProt P04637)", "sequence (P04637 whole entry, looked up)": "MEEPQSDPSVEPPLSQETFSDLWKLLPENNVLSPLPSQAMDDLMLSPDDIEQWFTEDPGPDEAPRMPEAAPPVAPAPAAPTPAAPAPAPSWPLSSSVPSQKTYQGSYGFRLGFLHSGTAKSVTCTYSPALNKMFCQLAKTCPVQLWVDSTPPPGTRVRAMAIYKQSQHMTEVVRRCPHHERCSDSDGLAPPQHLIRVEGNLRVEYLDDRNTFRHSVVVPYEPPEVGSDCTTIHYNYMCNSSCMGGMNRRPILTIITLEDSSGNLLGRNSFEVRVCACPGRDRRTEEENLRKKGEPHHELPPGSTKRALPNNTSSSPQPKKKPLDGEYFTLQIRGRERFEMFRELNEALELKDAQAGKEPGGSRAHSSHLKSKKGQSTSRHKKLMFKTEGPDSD", "assay": "Primary qHTS for small molecule compounds that upregulate eGFP-tagged delta133p53alpha (in N-terminal) cells. (AID 2060322); note: nearly all actives have a fitted effect of over 75% in size; note: potency is the fitted concentration of half-maximal effect; for activation: series mostly up to about 56 µM", "details": "NCI-H358 eGFP-delta133p53alpha fluorescence, 24 h; activation: active compounds read high", "how_it_was_run": "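NCI-H358 cells pre-induced 24 h with 10 ng/ml doxycycline for eGFP-delta133p53alpha, plated dox-free and exposed 24 h at 37C to titrated compounds. Fixed, Hoechst-stained; gated GFP peak intensity by laser scanning cytometry, normalized to DMSO (0%) and 57.5 uM 5-azacytidine (100%).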"}, "[2]": {"biological_target": "Aldehyde dehydrogenase, mitochondrial (Homo sapiens) (UniProt P05091)", "assay": "qHTS for Inhibitors of the Aldehyde Dehydrogenase Family (ALDH2) Primary screen (AID 2061308); note: nearly all actives have a fitted effect of over 55% in size"}, "[3]": {"biological_target": "Retinaldehyde dehydrogenase 3 (Homo sapiens) (UniProt P47895)", "assay": "qHTS for Inhibitors of the Aldehyde Dehydrogenase Family (ALDH1A3) Primary screen (AID 2061315)"}}, "note": "Results filed as inconclusive are left out. Entries that show only a call come without a potency. A number with no mark means an inactive call. The source made the active and inactive calls. Calls come from the whole dose curve; as a rule, active = well fitted curve in the direction sought with a large enough effect; inconclusive = small, poorly fitted or top-dose-only effect, or another doubt; inactive = no such curve, though single readings can be large; an effect the other way counts as inactive or inconclusive.", "data": [{"smiles": "CC(C)=CCC[C@](C)(O[C@@H]1O[C@H](CO[C@@H]2O[C@@H](CO)[C@H](O)[C@H]2O[C@@H]2OC[C@@H](O)[C@H](O)[C@H]2O)[C@@H](O)[C@H](O)[C@H]1O)[C@H]1CC[C@]2(C)[C@@H]1[C@H](O)CC1[C@@]3(C)CC[C@H](O[C@@H]4O[C@H](CO)[C@@H](O)[C@H](O)[C@H]4O[C@@H]4O[C@H](CO)[C@@H](O)[C@H](O)[C@H]4O)C(C)(C)C3CC[C@]12C", "note": "(stereo partly drawn)", "values": [{"measurement": "activation", "setting": "[1]", "value": -6.87, "unit": "%"}, {"measurement": "activity change, negative = inhibition", "setting": "[2]", "value": "1.66% [at 11.2 µM]"}, {"measurement": "activity change, negative = inhibition", "setting": "[3]", "value": "19.1% [at 11.2 µM]"}]}, {"smiles": "N#Cc1cccc(-c2nc(-c3cccnc3)no2)c1", "values": [{"measurement": "activation", "setting": "[1]", "value": -3.34, "unit": "%"}, {"measurement": "Potency", "setting": "[2]", "value": "inactive"}, {"measurement": "Potency", "setting": "[3]", "value": "inactive"}]}, {"smiles": "CC(C)CC(=O)OC1OC=C(CO[C@@H]2O[C@H](CO)[C@@H](O)[C@H](O)[C@H]2O)C2CC(O)C(O)(CO)C12", "note": "(stereo partly drawn)", "values": [{"measurement": "activation", "setting": "[1]", "value": 15.2, "unit": "%"}, {"measurement": "Potency", "setting": "[2]", "value": "inactive"}, {"measurement": "Potency", "setting": "[3]", "value": "inactive"}]}, {"smiles": "C=C1C(OC(C)=O)[C@@]23CCC4[C@](C)(C(=O)O)CCC[C@@]4(C)[C@]2(O)CC[C@H]1C3", "note": "(stereo partly drawn)", "values": [{"measurement": "activation", "setting": "[1]", "value": 8.93, "unit": "%"}, {"measurement": "Potency", "setting": "[2]", "value": "inactive"}, {"measurement": "Potency", "setting": "[3]", "value": "inactive"}]}, {"smiles": "CC1(C)CC[C@]2(C(=O)OC3OC(CO)C(O)C(O)C3O)CC[C@]3(C)C(=CCC4[C@@]5(C)C[C@@H](O)[C@H](OC6OC(C(=O)O)C(O)C(O)C6O)C(C)(C)C5CC[C@]43C)[C@@H]2C1", "note": "(stereo partly drawn)", "values": [{"measurement": "activation", "setting": "[1]", "value": -2.29, "unit": "%"}, {"measurement": "Potency", "setting": "[2]", "value": "inactive"}, {"measurement": "Potency", "setting": "[3]", "value": "inactive"}]}, {"smiles": "CC(C)C1(O[C@@H]2O[C@H](CO)[C@@H](O)[C@H](O)[C@H]2O)CC=C(CO)CC1", "note": "(stereo partly drawn)", "values": [{"measurement": "activation", "setting": "[1]", "value": 17.9, "unit": "%"}, {"measurement": "Potency", "setting": "[2]", "value": "inactive"}, {"measurement": "Potency", "setting": "[3]", "value": "inactive"}]}, {"smiles": "C1CCC[C@H]2CCCN3CC[C@@H](CCCCCC[C@@H]4CCCN5CC[C@@H](CC1)O[C@@H]45)O[C@@H]23", "values": [{"measurement": "activation", "setting": "[1]", "value": -4.33, "unit": "%"}, {"measurement": "activity change, negative = inhibition", "setting": "[2]", "value": "3.01% [at 0.092 µM]"}, {"measurement": "activity change, negative = inhibition", "setting": "[3]", "value": "-7.72% [at 0.092 µM]"}]}, {"smiles": "OC1COC(OCC2OC(OCCc3ccccc3)C(O)C(O)C2O)C(O)C1O", "note": "(stereo not drawn)", "values": [{"measurement": "activation", "setting": "[1]", "value": -11.5, "unit": "%"}, {"measurement": "Potency", "setting": "[2]", "value": "inactive"}, {"measurement": "Potency", "setting": "[3]", "value": "inactive"}]}, {"smiles": "CC(C)CN(C[C@@H](O)[C@H](Cc1ccccc1)NC(=O)O[C@@H]1CO[C@H]2OCC[C@H]21)S(=O)(=O)c1ccc(N)cc1", "values": [{"measurement": "activation", "setting": "[1]", "value": -7.16, "unit": "%"}, {"measurement": "Potency", "setting": "[2]", "value": "inactive"}, {"measurement": "Potency", "setting": "[3]", "value": "inactive"}]}, {"smiles": "Cn1nnc(-c2ccc(-c3ccc(N4C[C@H](CO)OC4=O)cc3F)cn2)n1", "values": [{"measurement": "activation", "setting": "[1]", "value": -5.36, "unit": "%"}, {"measurement": "Potency", "setting": "[2]", "value": "inactive"}, {"measurement": "Potency", "setting": "[3]", "value": "inactive"}]}, {"smiles": "C=C1CCC2C(C)(C(=O)O)CCCC2(C)C1CCC(C)CC(=O)O", "note": "(stereo not drawn)", "values": [{"measurement": "activation", "setting": "[1]", "value": -3.57, "unit": "%"}, {"measurement": "Potency", "setting": "[2]", "value": "inactive"}, {"measurement": "Potency", "setting": "[3]", "value": "inactive"}]}, {"smiles": "Cc1nnsc1C(=O)Nc1ccc(-n2nc(C(F)(F)F)cc2C(F)(F)F)cc1", "values": [{"measurement": "activation", "setting": "[1]", "value": 1.43, "unit": "%"}, {"measurement": "Potency", "setting": "[2]", "value": "inactive"}, {"measurement": "Potency", "setting": "[3]", "value": "inactive"}]}, {"smiles": "C[C@]1(O)CC[C@@H]2C(C(=O)O)=CO[C@@H](O[C@@H]3O[C@H](CO)[C@@H](O)[C@H](O)[C@H]3O)[C@@H]21", "values": [{"measurement": "activation", "setting": "[1]", "value": -11.5, "unit": "%"}, {"measurement": "Potency", "setting": "[2]", "value": "inactive"}, {"measurement": "Potency", "setting": "[3]", "value": "inactive"}]}, {"smiles": "CC1=C(CC/C(C)=C/C(=O)O)[C@@]2(C)CCCC(C)(C)C2CC1=O", "note": "(stereo partly drawn)", "values": [{"measurement": "activation", "setting": "[1]", "value": 6.25, "unit": "%"}, {"measurement": "Potency", "setting": "[2]", "value": "inactive"}, {"measurement": "Potency", "setting": "[3]", "value": "inactive"}]}, {"smiles": "C[C@@H]1O[C@@H](O[C@H]2[C@H](O[C@H]3[C@H](O)[C@@H](C(=O)O)O[C@@H](O[C@H]4CC[C@@]5(C)C(CC[C@]6(C)C5CC[C@]57OC[C@@]8(CCC(C)(C)CC85)[C@H](O)C[C@]76C)C4(C)C)[C@@H]3O[C@@H]3O[C@H](CO)[C@@H](O[C@@H]4OC[C@@H](O)[C@H](O)[C@H]4O)[C@H](O)[C@H]3O)O[C@H](CO)[C@H](O)[C@@H]2O)[C@H](O)[C@H](O)[C@H]1O", "note": "(stereo partly drawn)", "values": [{"measurement": "activation", "setting": "[1]", "value": -6.87, "unit": "%"}, {"measurement": "activity change, negative = inhibition", "setting": "[2]", "value": "5.88% [at 11.2 µM]"}, {"measurement": "activity change, negative = inhibition", "setting": "[3]", "value": "-5.39% [at 11.2 µM]"}]}, {"smiles": "C[C@@H]1CC[C@@]23CC[C@]4(C)[C@@](C=CC5[C@@]6(C)CC[C@H](O)C(C)(C)C6CC[C@]54C)(OC2=O)C3[C@H]1C", "note": "(stereo partly drawn)", "values": [{"measurement": "activation", "setting": "[1]", "value": 12.2, "unit": "%"}, {"measurement": "Potency", "setting": "[2]", "value": "inactive"}, {"measurement": "Potency", "setting": "[3]", "value": "inactive"}]}, {"smiles": "CC(=O)OC1C(O)C2C(C)C3=CC(=O)OC3(O)CC2C2(C)CCCC(C)(CO)C12", "note": "(stereo not drawn)", "values": [{"measurement": "activation", "setting": "[1]", "value": 9.16, "unit": "%"}, {"measurement": "Potency", "setting": "[2]", "value": "inactive"}, {"measurement": "Potency", "setting": "[3]", "value": "inactive"}]}, {"smiles": "C=C(C(=O)O)C1CCC2(C)CCCC(C)(O)C2C1", "note": "(stereo not drawn)", "values": [{"measurement": "activation", "setting": "[1]", "value": -5.36, "unit": "%"}, {"measurement": "Potency", "setting": "[2]", "value": "inactive"}, {"measurement": "Potency", "setting": "[3]", "value": "inactive"}]}, {"smiles": "COC1=CC(=O)O[C@@H](/C=C/c2ccccc2)[C@@H]1O", "values": [{"measurement": "activation", "setting": "[1]", "value": 9.82, "unit": "%"}, {"measurement": "Potency", "setting": "[2]", "value": "inactive"}, {"measurement": "Potency", "setting": "[3]", "value": "inactive"}]}, {"smiles": "CN(C)CC1CCn2c(c(C3=C(c4cn(C)c5ccccc45)C(=O)NC3=O)c3ccccc32)C1", "note": "(stereo not drawn)", "values": [{"measurement": "Potency", "setting": "[1]", "value": "34.3 µM (active)"}, {"measurement": "Potency", "setting": "[2]", "value": "inactive"}, {"measurement": "Potency", "setting": "[3]", "value": "inactive"}]}, {"smiles": "CC1C(=O)OCC2=CCN3CCC(OC(=O)C(C)(O)C1(C)O)C23", "note": "(stereo not drawn)", "values": [{"measurement": "activation", "setting": "[1]", "value": -5.36, "unit": "%"}, {"measurement": "Potency", "setting": "[2]", "value": "inactive"}, {"measurement": "Potency", "setting": "[3]", "value": "inactive"}]}]}
